SARS PLpro yeast: SARS-CoV PLP inhibition in yeast | AID 485353 | Potency, µM (top dose mostly 32.9 µM), hits mostly activators | S. cerevisiae expressing SARS-CoV PLpro, growth rescue | 330,000 compounds, 0.19% hits; also: nearly all actives have a fitted effect of over 55% in size
Tb PYK inh: inhibitors of Trypanosoma brucei pyruvate kinase; Q57TT1; TbPYK enzyme, Kinase-Glo Plus ATP luminescence, 45 min; Potency, µM (doses to about 76.8 µM), most hits filed as inhibitors; 410,000 compounds, 0.12% hits; active = well fitted curve in the direction sought with a large enough effect; inconclusive = small, poorly fitted or top-dose-only effect, or another doubt; inactive = no such curve, though single readings can be large; an effect the other way counts as inactive or inconclusive; also: nearly all actives have a fitted effect of over 50% in size
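Luminescent Kinase-Glo Plus end-point after 45 min room-temperature reaction of T. brucei pyruvate kinase started with 130 uM ADP (final). Buffer TEA 50 mM pH 7.2 with KCl, MgCl2, BSA, Tween-20; titration-based qHTS with fitted concentration-effect curves.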
LmPK inhibitor: blocks Leishmania mexicana pyruvate kinase activity; purified LmPK, Kinase-Glo ATP luminescence, 1 h; 290,000 compounds, 0.37% hits; Q27686; Potency, µM (titrated, usually from 57.5 µM), most hits filed as inhibitors; active = well fitted curve in the direction sought with a large enough effect; inconclusive = small, poorly fitted or top-dose-only effect, or another doubt; inactive = no such curve, though single readings can be large; an effect the other way counts as inactive or inconclusive
Target sequence (Q27686 whole entry, looked up): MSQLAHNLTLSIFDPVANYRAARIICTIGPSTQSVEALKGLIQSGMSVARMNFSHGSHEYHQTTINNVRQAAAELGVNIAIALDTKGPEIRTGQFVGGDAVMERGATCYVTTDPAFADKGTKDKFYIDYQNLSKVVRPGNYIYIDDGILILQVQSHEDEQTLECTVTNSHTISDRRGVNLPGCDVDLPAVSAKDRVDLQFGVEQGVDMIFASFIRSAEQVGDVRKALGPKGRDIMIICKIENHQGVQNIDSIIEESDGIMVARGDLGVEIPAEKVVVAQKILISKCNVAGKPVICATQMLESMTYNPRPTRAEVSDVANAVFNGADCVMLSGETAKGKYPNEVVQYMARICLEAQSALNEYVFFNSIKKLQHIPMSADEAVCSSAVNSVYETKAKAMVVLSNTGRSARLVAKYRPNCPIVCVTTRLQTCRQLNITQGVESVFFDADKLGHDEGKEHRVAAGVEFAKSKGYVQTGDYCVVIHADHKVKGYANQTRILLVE
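Purified LmPK (0.1 nM) converted ADP (0.1 mM) to ATP with PEP (0.5 mM) in imidazole buffer pH 7.2 with KCl and MgCl2, 1 h at room temperature. ATP was read by Kinase-Glo luminescence; data normalized to uninhibited and no-enzyme controls.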
Cycloheximide cs: counter-screen hit for Shiga toxin inhibitors, cycloheximide. 300,000 compounds, 12% hits. AID 2314. cell reporter, cycloheximide protein synthesis inhibition counterscreen. max response, %; in the data active = max response mostly above about 13%, no sharp cut-off; inactive = mostly below about 14%; also: read at 38.3 µM for the half of the compounds with a filed dose
Shiga inhibitor: Shiga toxin inhibition; inhibition, % at 38.7 µM; AID 2315; 290,000 compounds, 9.2% hits; Vero cells, Shiga toxin protein synthesis inhibition reporter; in the data active = inhibition mostly above about 28%, no sharp cut-off; inactive = mostly below about 43%
NS1 inh: blocks influenza NS1 protein function. Potency, µM (top dose mostly 46.1 µM). AID 2326. 270,000 compounds, 0.4% hits; also: actives are rising curves; nearly all actives have a fitted effect of over 50% in size
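A cell-based growth assay was used: compounds that relieve NS1-induced slow growth of budding yeast raise OD600. Assay medium was yeast nitrogen base with ammonium sulphate and -URA supplement, pH 6.0, with 2% galactose.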
Hits are given with their value; n = inactive; u = inconclusive; x = not tested or not shown; [ ] = another dose, or the depositor's remark. The full list was thinned out, with hits kept by preference. Unless noted, calls follow the shape of the full dose curve.

SMILES	SARS PLpro yeast	Tb PYK inh	LmPK inhibitor	Cycloheximide cs	Shiga inhibitor	NS1 inh
COc1ccc(Cl)cc1-c1nc(-c2ccncc2)no1	n	n	n	n	n	n
Cc1cc(N2C(=O)C(O)=C(C(=O)c3cc4ccccc4o3)C2c2ccc(Cl)cc2)no1 (centres undefined)	n	n	n	n	n	n
O=C(N/N=C/c1cccc([N+](=O)[O-])c1)c1ccc2c(c1)OCCO2	n	n	n	42.5	61.8	n
O=C(NCc1ccccc1Cl)c1ccncc1	n	n	n	n	n	n
Cc1cc(N/N=C/c2ccc(N(C)C)cc2)nc(NCc2ccccc2)n1	n	n	n	n	n	n
Cc1ccc(S(=O)(=O)N2C[C@@H](C)[C@]3(C2)[C@H](O)[C@H](OC(=O)Nc2c(C)noc2C)C[C@H]2C(=O)N(c4ccccc4)C(=O)[C@H]23)cc1	x	n	x	x	x	x
O=C(Nc1cccs1)NC1CCCC1	n	n	n	25	n	n
COc1ccc(C)cc1NC(=O)c1cnc2n(c1=O)CCS2	n	n	n	10.1	n	n
CCOc1ccc(CCN2C(=S)N([C@@H](Cc3ccc(O)cc3)CN3CCC[C@@H]3CN3C(=S)NC[C@@H]3CC(C)C)C[C@@H]2CC(C)C)cc1	x	n	x	x	x	x
Cc1c(C(=O)OCCN2CCCCC2)oc2ccccc12	n	n	n	14	n	n
O=C(O)c1ccccc1-c1ccc(C=C2C(=O)N(c3ccccc3)C(=S)N(c3ccccc3)C2=O)o1	n	u	n	n	x	n
Cc1nc2ccccc2c(=O)n1/N=C/c1ccc([N+](=O)[O-])o1	n	x	n	33.6	55.5	n
CN(C)c1ccc(/C=N/NC(=O)C2COc3ccccc3O2)o1 (centres undefined)	n	28.2µM	n	n	n	n
COC(=O)N1C(C)=Cc2ccccc2C1C/C(C)=C/C(C)=O (centres undefined)	x	x	n[11.5 µM]	x	x	x
C=CCOc1ccc(/C(CC)=N/O)c(OC)c1	n	n	n	12.7	n	n
COc1ccc(OC)c(/C=C/C(=O)Nc2ccc(OC)nc2)c1	n	n	n	n	n	n
COc1cc(CNC(=O)c2cc(-c3ccc(F)cc3C)n[nH]2)cc(OC)c1	x	n	x	x	x	x
O=C(CNC(=O)c1ccccc1)N/N=C/C=C/c1ccccc1	n	n	n	n	n	n
Cc1oncc1C(=O)Nc1cccc2ccccc12	n	n	n	n	n	n
CC1CCc2c(sc(NC(=O)CSc3ncn[nH]3)c2C#N)C1 (centres undefined)	n	n	n	n	n	n
CC(C)COC(=O)n1ccc(C(=O)N2CCCCC2)n1	n	n	n	n	n	n
CCn1c(O)c(/C=N/NC(=O)c2ccncc2)c(=O)[nH]c1=S	n	n	n	n	n	n
Cc1ccccc1NC(=O)N1CCc2ccccc2C1	n	n	n	n	n	n
COc1ccc(CN2C(=O)NC(=O)/C(=C/c3cc(OC)c(OC)c(OC)c3)C2=O)cc1	n	u	n	n	n	n
C/C(=N\NC(=O)c1c[nH]c2ccccc12)c1ccc2c(c1)OCO2	n	n	n	29.5	42.0	x
SMILES	SARS PLpro yeast	Tb PYK inh	LmPK inhibitor	Cycloheximide cs	Shiga inhibitor	NS1 inh
C/C(CC(=O)Nc1cc(Cl)ccc1C)=N\NC(=O)C(=O)N1CCCC1	n	n	n	17	n	n
C#CCOC(=O)Nc1ccc(OCC(F)(F)F)nc1	n	n	n	21	46	n
O=C(Nc1ccc2c(c1)Cc1ccccc1-2)c1cccnc1	n	n	n	36	89	n
CC(NC(=O)COC(=O)c1ccco1)C12CC3CC(CC(C3)C1)C2 (centres undefined)	x	x	x	n	n	x
Cc1ccc(-n2ncc3c2CC(C)(C)CC3NC(=O)c2ccccn2)cc1 (centres undefined)	n	n	n	21	n	n
COc1ccc(-n2nc([N+](=O)[O-])c(=NCc3cccnc3)n2O)cc1	n	n	n	65	n	n
Cc1cc(O)ccc1-c1ccc2nncn2c1	x	n	x	x	x	x
N/C(Cc1ccc(Cl)cc1Cl)=N\OC(=O)Cc1cccs1	n	n	n	36	51	n
CC1CCc2onc(C(=O)NCc3ccco3)c2C1 (centres undefined)	n	n	n	38	85	x
COc1cccc(NC(=O)N2CCN(c3cccc(C)c3C)CC2)c1	n	n	n	38.1	66.2	n
CCc1nc2c(OCc3cccc(Cl)c3)cccn2c1N(C)C(=O)c1ccco1	x	n	x	x	x	x
O=C(N/N=C/c1ccc2c(c1)OCO2)c1ccc(Cl)cc1Cl	n	n	n	15.2	n	n
N#Cc1cccc(N=c2ssnc2Cl)c1	n	17.8µM	n	n	n	x
Cc1ccccc1NC(=O)COc1ccc2oc3c(c2c1)CCCC3	x	n	x	x	x	x
Cc1ccc(O)c(C(=O)c2cnc3c(c2)c(-c2ccc(F)cc2)c(C#N)c(=O)n3C)c1	n	n	n	n	n	n
O=C(COc1ccc2oc(-c3ccccc3)cc(=O)c2c1)NCc1ccco1	n	n	n	25	n	n
Cc1ccc(C(=O)N/N=C\c2cccnc2)s1	n	n	n	30.5	55.4	n
CC(=O)Nc1cccc(OCCCNC(=O)c2ccc(C(C)(C)C)cc2)c1	n	n	n	25	45	n
O=[N+]([O-])c1cccc(S(=O)(=O)Nc2ccc3cn[nH]c3c2)c1	n	n	x	x	x	x
Cc1ccc(-n2nc(C)c(C(=O)NCCCN3CCN(c4cccc(Cl)c4)CC3)c2-n2cccc2)cc1	x	n	x	x	x	x
O=C(Cn1cc(COc2ccc3ccc(=O)oc3c2)nn1)c1ccc(O)cc1	x	n	x	x	x	x
O=C(Nc1ccc(N2CCCC2)c(Cl)c1)c1ccccc1[N+](=O)[O-]	n	n	n	26.8	n	n
CC(=O)N(c1ccccc1C)C1CCCC1	n	n	n	n	n	u
c1ccc(COc2ncnc3c2ncn3CCCNCCN2CCOCC2)cc1	x	n	x	x	x	x
CC(=O)c1ccc2c(c1)OCCOCCOc1ccccc1OCCOCCO2	n	n	n	n	n	n
SMILES	SARS PLpro yeast	Tb PYK inh	LmPK inhibitor	Cycloheximide cs	Shiga inhibitor	NS1 inh
O=C(Nc1csc(Cl)c1)c1ccccc1	x	n	x	x	x	x
CC(C)c1noc(-c2ccccc2OCC(=O)Nc2ccc([N+](=O)[O-])cc2)n1	x	n	x	x	x	x
COc1cccc(-c2nc(-c3ccc(Br)o3)no2)c1	n	n	n	54	108	n
CN(c1cccc(NC(=O)c2cccc([N+](=O)[O-])c2)c1)S(C)(=O)=O	u	n	n	27	n	n
COCCOC1CCN(C(=O)c2cc(COc3ccc(F)cc3F)on2)CC1	n	n	n	22.8	n	n
c1ccc(C2=NC(c3ccccc3)CC2)cc1 (centres undefined)	x	n	x	x	x	x
c1ccc(-c2ccc(-c3ccccn3)nn2)nc1	u	x	14µM	n	n	n

Assay outcomes (PubChem BioAssay)
